Test [1] can be described thus: NCI Yeast Anticancer Drug Screen. Data for the rad50 strain (AID 155).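 Note: 0% = growth of vehicle-only cultures of the same strain.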 To be noted: S. cerevisiae rad50 strain growth inhibition, stronger effect = higher value. In a few lines:
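Compounds were tested on a yeast strain with an engineered DNA damage repair alteration; the reported value is growth inhibition normalised to vehicle treatment.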

The nature of test [2]: NCI Yeast Anticancer Drug Screen. Data for the mec2-1 strain (AID 157). The following applies: S. cerevisiae mec2-1 strain, stronger effect = higher value. In a few lines:
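mec2-1 yeast strain, carrying an alteration in DNA damage repair or cell cycle control, was exposed to compounds; growth inhibition was measured relative to vehicle-treated controls.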

The nature of test [3]: NCI Yeast Anticancer Drug Screen. Data for the sgs1 mgt1 strain (AID 161).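 Note: 0% = growth of cultures given vehicle only.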 To be noted: S. cerevisiae sgs1 mgt1 strain, stronger effect = higher value. In a few lines: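 Compounds are added to genetically altered yeast, and growth is compared with cultures given vehicle alone to give percent inhibition.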
Test [4] in a line: NCI Yeast Anticancer Drug Screen. Data for the cln2 rad14 strain (AID 165).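 Note: 0% = growth equal to vehicle treated cultures.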 The following applies: S. cerevisiae cln2 rad14 strain, stronger effect = higher value. A digest of the protocol:
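Yeast carrying cln2 and rad14 alterations (cell cycle control and DNA damage repair) were exposed to compounds. Growth inhibition was measured against vehicle-treated controls.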

Test [5] can be described thus: NCI Yeast Anticancer Drug Screen. Data for the bub3 strain (AID 167). The following applies: S. cerevisiae bub3 mutant strain, stronger effect = higher value. In a few lines:
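Growth of a checkpoint-deficient yeast mutant is measured after compound exposure. Values represent inhibition relative to vehicle.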

Test [6] is described as follows: NCI Yeast Anticancer Drug Screen. Data for the mlh1 rad18 strain (AID 175). To be noted: S. cerevisiae mlh1 rad18 strain growth inhibition, stronger effect = higher value. A digest of the protocol:
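Growth inhibition of the yeast strain was measured after compound exposure and expressed relative to vehicle-treated controls. The strain carries defined defects in DNA damage repair.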

The mark [7] stands for this setting: at 5.0 µM (retest, dose inferred, filed as 0.5).
Where [8] appears, read: at 50.0 µM (retest, dose inferred, filed as 5.0).

Compounds without any hit were thinned out: in the full panel of roughly 79,000, 15% have a hit. Unmarked numbers belong to inactive results. Activity calls are given as the source filed them. Cut-off read from the data, not from the text of the source: active = growth inhibition above about 70%; inactive = the rest.

Turning to `CC(=O)C1C(=O)C=C(C)OC1=O` (configuration not stated), the growth inhibition in test [1] (setting [7]) is 4%; in test [1] (setting [8]), 21%; in test [1] (at 50.0 µM), 40.5%; in test [2] (setting [7]) it was 8%; in test [2] (setting [8]) it was 18%; in test [2] (at 50.0 µM) it was 29.1%. Also, the growth inhibition in test [3] (setting [7]) is 1%; in test [3] (setting [8]) it was 18%; in test [3] (at 50.0 µM), -0.75%; in test [4] (setting [7]), 7%; in test [4] (setting [8]), 13%; in test [4] (at 50.0 µM), 3.7%. For the same molecule, the growth inhibition in test [5] (setting [7]) is 0%; in test [5] (setting [8]), 2%; in test [5] (at 50.0 µM) it was 28.9%; in test [6] (setting [7]), 4%; in test [6] (setting [8]) it was 23%; in test [6] (at 50.0 µM), 70.7% (active).

As to `Cc1ccc(C(=O)C(CCC#N)(CCC#N)CCC#N)cc1`, the growth inhibition was -8% in test [1] (setting [7]); -5% in test [1] (setting [8]); -13.7% in test [1] (at 50.0 µM); -8% in test [2] (setting [7]); -17% in test [2] (setting [8]); -0.25% in test [2] (at 50.0 µM). In addition, the growth inhibition in test [3] (setting [7]) is -1%; in test [3] (setting [8]), -11%; in test [3] (at 50.0 µM), 8.85%; in test [4] (setting [7]), -15%; in test [4] (setting [8]) it was -3%; in test [4] (at 50.0 µM), -6.25%. Further, the growth inhibition is 12% in test [5] (setting [7]); 15% in test [5] (setting [8]); 1.1% in test [5] (at 50.0 µM); 4% in test [6] (setting [7]); -6% in test [6] (setting [8]); 4.3% in test [6] (at 50.0 µM).

As for `BrC1CCCCCC1`, the growth inhibition in test [1] (setting [7]) was 2%; in test [1] (setting [8]), 10%; in test [1] (at 50.0 µM), 51.9%; in test [2] (setting [7]) it was 3%; in test [2] (setting [8]), 16%; in test [2] (at 50.0 µM), 34.5%. The growth inhibition is 1% in test [3] (setting [7]); 22% in test [3] (setting [8]); 57.4% in test [3] (at 50.0 µM); 6% in test [4] (setting [7]); 14% in test [4] (setting [8]); 27.4% in test [4] (at 50.0 µM). Moreover, the growth inhibition was 5% in test [5] (setting [7]); 35% in test [5] (setting [8]); 37% in test [5] (at 50.0 µM); 6% in test [6] (setting [7]); 24% in test [6] (setting [8]); 81.7% (active) in test [6] (at 50.0 µM).

Take `CC1OC(C)C(O)C2=C1C(=O)c1ccccc1C2=O` (configuration not stated): the growth inhibition is -4% in test [1] (setting [7]); 95% (active) in test [1] (setting [8]); 91.9% (active) in test [1] (at 50.0 µM); -29% in test [2] (setting [7]); 77% (active) in test [2] (setting [8]); 86.3% (active) in test [2] (at 50.0 µM). Further, the growth inhibition in test [3] (setting [7]) is 14%; in test [3] (setting [8]) it was 94% (active); in test [3] (at 50.0 µM), 91.8% (active); in test [4] (setting [7]), 2%; in test [4] (setting [8]), 55%; in test [4] (at 50.0 µM) it was 60.4%. In addition, the growth inhibition was 14% in test [5] (setting [7]); 87% (active) in test [5] (setting [8]); 83.5% (active) in test [5] (at 50.0 µM); 23% in test [6] (setting [7]); 96% (active) in test [6] (setting [8]); 87.8% (active) in test [6] (at 50.0 µM).

Turning to `c1ccc2c(c1)ccc1c2ccc2sc3ccccc3[n+]21`, the growth inhibition in test [1] (setting [7]) was 71% (active); in test [1] (setting [8]), 94% (active); in test [1] (at 50.0 µM) it was 92.3% (active); in test [2] (setting [7]) it was 53%; in test [2] (setting [8]), 96% (active); in test [2] (at 50.0 µM) it was 53.9%. Moreover, the growth inhibition is 59% in test [3] (setting [7]); 93% (active) in test [3] (setting [8]); 91.2% (active) in test [3] (at 50.0 µM); 62% in test [4] (setting [7]); 92% (active) in test [4] (setting [8]); 69.8% in test [4] (at 50.0 µM). The growth inhibition in test [5] (setting [7]) is 54%; in test [5] (setting [8]), 92% (active); in test [5] (at 50.0 µM), 73.5% (active); in test [6] (setting [7]), 75% (active); in test [6] (setting [8]), 96% (active); in test [6] (at 50.0 µM), 91.3% (active).

For `COc1ccc(/C(C#N)=C(/N)SCc2ccccc2Cl)cc1`, the growth inhibition in test [1] (setting [7]) is -3%; in test [1] (setting [8]), 14%; in test [1] (at 50.0 µM), 90.9% (active); in test [2] (setting [7]), -2%; in test [2] (setting [8]), 14%; in test [2] (at 50.0 µM), 64.9%. Also, the growth inhibition in test [3] (setting [7]) was 10%; in test [3] (setting [8]), 36%; in test [3] (at 50.0 µM), 97.2% (active); in test [4] (setting [7]), -7%; in test [4] (setting [8]), 15%; in test [4] (at 50.0 µM) it was 66.8%. The growth inhibition in test [5] (setting [7]) was 3%; in test [5] (setting [8]), 49%; in test [5] (at 50.0 µM) it was 83.5% (active); in test [6] (setting [7]), -1%; in test [6] (setting [8]) it was 34%; in test [6] (at 50.0 µM), 90% (active).

With `CC(=O)[C@H]1CC[C@H]2[C@@H]3CC[C@H]4C[C@@H](N5CCOCC5)CC[C@]4(C)[C@H]3CC[C@]12C`, the growth inhibition in test [1] (setting [7]) is 54%; in test [1] (setting [8]), 63%; in test [1] (at 50.0 µM) it was 73.3% (active); in test [2] (setting [7]) it was 61%; in test [2] (setting [8]) it was 76% (active); in test [2] (at 50.0 µM), 36.5%. For the same molecule, the growth inhibition in test [3] (setting [7]) was 70% (active); in test [3] (setting [8]) it was 87% (active); in test [3] (at 50.0 µM), 83.5% (active); in test [4] (setting [7]), 52%; in test [4] (setting [8]), 30%; in test [4] (at 50.0 µM), 87.5% (active). The growth inhibition is 49% in test [5] (setting [7]); 81% (active) in test [5] (setting [8]); 59.5% in test [5] (at 50.0 µM); 76% (active) in test [6] (setting [7]); 69% in test [6] (setting [8]); 74.8% (active) in test [6] (at 50.0 µM).

For the molecule `Cc1cc(Cl)c2cc(Cc3ccc(Br)cc3)ccc2n1`, the growth inhibition is -3% in test [1] (setting [7]); 10% in test [1] (setting [8]); 16.5% in test [1] (at 50.0 µM); -10% in test [2] (setting [7]); 20% in test [2] (setting [8]); 36% in test [2] (at 50.0 µM). Further, the growth inhibition is 11% in test [3] (setting [7]); 37% in test [3] (setting [8]); 43.9% in test [3] (at 50.0 µM); 1% in test [4] (setting [7]); -1% in test [4] (setting [8]); 50.6% in test [4] (at 50.0 µM). The growth inhibition in test [5] (setting [7]) was 4%; in test [5] (setting [8]) it was 12%; in test [5] (at 50.0 µM), 37.6%; in test [6] (setting [7]), 15%; in test [6] (setting [8]) it was 15%; in test [6] (at 50.0 µM), 55.9%.

Consider `Cc1ccnc(-c2cc(C)ccn2)c1`, for which the growth inhibition in test [1] (setting [7]) is 6%; in test [1] (setting [8]), 96% (active); in test [1] (at 50.0 µM), 64%; in test [2] (setting [7]) it was -3%; in test [2] (setting [8]) it was 98% (active); in test [2] (at 50.0 µM), 23.1%. In addition, the growth inhibition in test [3] (setting [7]) was -4%; in test [3] (setting [8]) it was 57%; in test [3] (at 50.0 µM) it was 57.9%; in test [4] (setting [7]), -1%; in test [4] (setting [8]), 95% (active); in test [4] (at 50.0 µM), -46.7%. Also, the growth inhibition is 4% in test [5] (setting [7]); 91% (active) in test [5] (setting [8]); -3.15% in test [5] (at 50.0 µM); 7% in test [6] (setting [7]); 98% (active) in test [6] (setting [8]); 37.9% in test [6] (at 50.0 µM).

The values are drawn from PubChem BioAssay (NCI).
